# Reference: PMC5540273 (PLoS ONE, 2017)
# Tests used:
# Details in all cases: concentration: 1 μM, replicates: in singlicate; n = 1
# TSSK1B = test system: TSSK1B
# TSSK3 = test system: TSSK3
# TTK = test system: TTK
# TXK = test system: TXK
# [1] = test system: TYK2(JH1domain-catalytic)
# [2] = test system: TYK2(JH2domain-pseudokinase)
# TYRO3 = test system: TYRO3
# ULK1 = test system: ULK1
# ULK2 = test system: ULK2
# ULK3 = test system: ULK3
# VEGFR2 = test system: T1, VEGFR2
# T1 construct: gene KDR
# VPS34 = test system: T2, VPS34
# T2 construct: gene PIK3C3
# VRK2 = test system: VRK2
# WEE1 = test system: WEE1
# WEE2 = test system: WEE2
# WNK1 = test system: WNK1
# WNK2 = test system: WNK2
# WNK3 = test system: WNK3
# WNK4 = test system: WNK4
# YANK1 = test system: T3, YANK1
# T3 construct: gene STK32A
# 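Further: KINOMEscan kinase panel screen.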
SMILES,%Inh (TSSK1B) [%],%Inh (TSSK3) [%],%Inh (TTK) [%],%Inh (TXK) [%],%Inh [1] [%],%Inh [2] [%],%Inh (TYRO3) [%],%Inh (ULK1) [%],%Inh (ULK2) [%],%Inh (ULK3) [%],%Inh (VEGFR2) [%],%Inh (VPS34) [%],%Inh (VRK2) [%],%Inh (WEE1) [%],%Inh (WEE2) [%],%Inh (WNK1) [%],%Inh (WNK2) [%],%Inh (WNK3) [%],%Inh (WNK4) [%],%Inh (YANK1) [%]
CSc1ccc(-c2nc3n(c2-c2ccncc2)CCC3)cc1 [SKF-105561],0,0,14,11,0,0,0,18,0,33,11,19,3,0,7,24,21,30,3,0
O=C1NC(=O)C(c2ccc(Cl)cc2)=C1Nc1ccc(O)cc1 [SB-340867],0,0,100,18,0,0,0,0,0,10,0,2,0,0,0,0,48,0,0,0
CS(=O)(=O)CCNCc1nc(-c2ccc3ncnc(Nc4ccc5c(cnn5Cc5ccccc5)c4)c3c2)cs1.Cl.Cl [GW569716],0,1,3,3,22,57,0,0,0,0,0,0,16,0,5,5,3,0,62,3
Nc1cccc(-c2ccc3c(N)n[nH]c3c2)n1 [GSK2192730],0,10,6,17,12,17,0,5,0,18,19,1,0,0,0,23,0,0,0,5
Cc1c(Cn2c3ccccc3n3c(=O)cc(N4CCOCC4)nc23)cccc1C(F)(F)F [GSK2306394],3,0,27,0,26,0,0,21,0,7,0,80,0,0,3,2,23,0,0,0
Cn1cncc1C(=O)NC1CCN(c2ccnc(Nc3ccc(F)cc3)n2)C1 (stereo not drawn) [GSK1379717],6,0,0,100,13,20,0,6,0,17,17,0,0,7,0,12,0,22,0,3
O=c1cc(N2CCOCC2)nc2n(Cc3ccccc3F)ccn12 [GSK2297428],0,13,0,0,0,0,0,0,0,0,0,94,0,0,0,0,0,19,0,0
CS(=O)(=O)Cc1ccc(Nc2nccc(-c3c(-c4cccc(NC(=O)C5CCCCC5)c4)nn4ncccc34)n2)cc1 [GSK350559],14,8,0,17,0,12,18,5,20,18,29,0,49,0,0,0,14,0,44,26
COc1ccc(-c2coc3ccc(-c4nnc(C)o4)cc23)cc1,0,0,0,0,0,0,0,0,0,0,0,0,0,0,4,0,32,0,0,0
CS(=O)(=O)CCNCc1nc(-c2ccc3ncnc(Nc4ccc(OCc5ccccc5)c(Cl)c4)c3c2)cs1.Cl [GW582764],19,8,0,6,30,35,0,5,0,3,0,0,50,0,16,6,13,45,60,0
Fc1ccc(-c2nn3cccc(F)c3c2-c2ccncc2)cc1 [GW475620],0,14,14,5,22,9,0,12,0,12,1,15,22,0,5,5,20,5,9,28
CNc1nc(-c2ccc3c(N)n[nH]c3c2)cc(N2C[C@@H](C(=O)NC3CCCCC3)OC[C@H]2C)n1 [GSK2375584],0,23,7,0,0,12,0,0,0,0,17,0,43,29,3,5,25,28,41,7
Cc1c(Cn2c(C)c(C)n3c(=O)cc(N4CCOCC4)nc23)cccc1C(F)(F)F [GSK2328680],11,7,0,20,5,4,0,9,0,14,0,20,0,9,14,0,0,0,0,6
CNc1cc(-c2ccc3c(N)n[nH]c3c2)nc(N)n1 [GSK2224810],0,31,0,0,7,43,0,36,17,5,25,0,0,1,5,0,0,19,88,36
COc1ccc2cc(-c3nc(-c4ccccc4C(C)C)[nH]c3-c3ccncc3)ccc2c1 [SB-660566],54,31,0,35,7,27,0,19,0,14,0,0,0,12,15,10,14,42,0,16
COC(=O)c1cccc(NC(=O)NC2CCN(c3ccnc(Nc4ccc(OC)cc4)n3)C2)c1 (stereo not drawn) [GSK1379746],13,7,0,8,33,51,0,0,3,9,0,0,0,7,0,11,4,51,46,0
Cc1ccc(NC(=O)Nc2ccccc2)cc1-c1ccc(C(=O)Nc2ccncc2)cc1 [GSK1398471],0,0,2,0,0,0,15,12,0,7,0,0,0,26,0,0,36,0,0,9
COc1ccc(CSc2nnc(-c3ccc4c(c3)CCO4)o2)cc1,0,0,0,0,0,0,0,0,0,0,0,15,0,0,14,0,0,0,0,0
COC(=O)C(Cc1ccccc1)NC(=O)NC1CCN(c2ccnc(Nc3ccc(F)cc3)n2)C1 (stereo not drawn) [GSK1379714],0,21,0,0,33,19,0,0,0,0,7,3,38,0,13,3,46,38,45,0
Nc1ncnc2occ(-c3ccc4c(c3)CCN4C(=O)Cc3cc(F)ccc3F)c12 [GSK2645446],0,4,0,0,2,3,0,0,0,0,0,0,0,0,13,1,14,38,60,0
CCc1ccc(-c2ccc3c(c2)-c2n[nH]cc2S(=O)(=O)N3C)cc1,0,0,0,14,0,5,0,0,0,0,0,4,0,14,0,23,2,3,0,0

SMILES,%Inh (TSSK1B) [%],%Inh (TSSK3) [%],%Inh (TTK) [%],%Inh (TXK) [%],%Inh [1] [%],%Inh [2] [%],%Inh (TYRO3) [%],%Inh (ULK1) [%],%Inh (ULK2) [%],%Inh (ULK3) [%],%Inh (VEGFR2) [%],%Inh (VPS34) [%],%Inh (VRK2) [%],%Inh (WEE1) [%],%Inh (WEE2) [%],%Inh (WNK1) [%],%Inh (WNK2) [%],%Inh (WNK3) [%],%Inh (WNK4) [%],%Inh (YANK1) [%]
Cc1cccc2c(-c3ccncn3)c(-c3ccc(F)cc3)nn12 [GW515532],16,0,14,12,30,24,0,19,0,10,5,30,0,0,0,16,0,22,0,26
Cl.Cl.Cl.N#Cc1ccc(CCNc2nccc(-c3cccc(CN4CCNCC4)c3)n2)cc1 [GSK2137462],0,5,14,2,0,0,23,11,12,2,0,7,0,90.8,0,0,0,0,95.5,12
CCn1c(-c2ccccc2)nc2cnccc21 [SB-733416],32,14,0,9,24,45,0,20,0,14,0,0,34,8,2,17,0,26,19,0
COc1ccc(Nc2nccc(N3CCC(NC(=O)C(C)c4ccc(Cl)cc4)C3)n2)cc1 (stereo not drawn) [GSK1379735],1,24,29,21,28,1,22,9,9,9,0,15,0,16,0,6,31,8,0,69
CC(=O)c1c(C)c2cnc(Nc3ccn(C)n3)nc2n(C2CCCC2)c1=O,16,0,52,0,0,0,0,0,6,0,0,3,28,0,0,0,0,0,0,0
O=C1NC(=O)C(c2ccc(Cl)cc2)=C1Nc1cccc(Cl)c1 [SB-317651],0,18,0,12,0,0,0,11,25,1,0,90.2,90.5,0,29,0,27,0,0,0
COC(=O)C(NC(=O)NC1CCN(c2ccnc(Nc3ccc(F)cc3)n2)C1)c1ccccc1 (stereo not drawn) [GSK1379712],14,23,3,0,13,22,0,0,3,4,14,0,24,9,0,22,28,36,25,0
Cn1cnc2c(N)ncnc21 [SKF-97623],0,0,0,0,0,0,0,0,0,0,100,0,96.8,0,29,0,8,0,0,0
CC(=O)c1c(C)c2cnc(Nc3ccc(N4CCNCC4)cn3)nc2n(C2CCCC2)c1=O,0,0,92.1,5,0,0,0,0,45,0,6,0,0,0,0,0,0,0,0,16
O=c1cc(N2CCOCC2)nc2n(Cc3cccc(Cl)c3Cl)c3ccccc3n12 [GSK2299009],10,20,8,0,0,0,0,18,0,2,7,96.7,0,28,17,6,42,5,0,22
CNCc1ccc2nc(NC(=O)c3ccc(C(C)(C)C)cc3)cn2c1,0,0,0,8,0,24,0,20,15,58,6,2,74,0,0,0,0,30,13,2
Cc1ccc(-c2nc(Nc3ccncc3)c3ccccc3n2)s1 [GSK189015],15,17,40,53,24,76,12,12,5,7,0,0,0,8,4,0,3,0,0,15
Fc1ccc(-c2nc3n(c2-c2ccncc2)CCS3)cc1 [GI98581],0,22,0,0,8,11,0,2,0,0,0,21,0,3,7,0,7,13,2,13
FC(F)(F)c1ccccc1-c1cc(-c2c[nH]nc2-c2ccccn2)ccn1 [GW679396],1,4,0,0,0,0,13,0,0,0,1,0,0,4,5,0,0,13,11,3
Cc1nccc(-c2c(-c3ccc(F)cc3)ncn2CCCN2CCOCC2)n1.Cl [SB-282975],3,43,0,31,42,28,14,9,26,20,0,0,0,9,16,12,6,2,0,0
O=C(Nc1n[nH]c2nc(-c3cccs3)c(Br)cc12)C1CCCC1 [SB-743341],24,0,37,7,0,7,1,26,32,0,28,0,0,0,22,0,5,0,3,24
CC(C)c1ccc(O)cc1Nc1ccnc2ccc(C(F)(F)F)cc12 [GW482059],0,3,2,19,23,0,0,20,0,8,0,15,0,0,5,1,0,0,0,0
Cc1ccc(NC(=O)Nc2ccccc2F)cc1-c1ccc(C(=O)Nc2ccncc2)cc1 [GSK1398477],3,11,22,8,0,0,9,8,0,0,0,11,0,26,12,2,0,0,0,5
CC(=O)c1cccc(NC(=O)NC2CCN(c3ccnc(Nc4ccc(F)cc4)n3)C2)c1 (stereo not drawn) [GSK1379710],39,32,23,16,26,22,0,2,4,10,8,10,19,19,10,10,0,49,22,12
O=C(Nc1n[nH]c2cc(-c3ccsc3)ccc12)C1CC1 [SB-732932],13,27,35,5,9,0,14,21,6,32,13,27,0,0,13,18,34,18,9,0
CNC(=O)c1ccc(C)c(-n2c(C)cc(OCc3ccc(F)cc3F)c(Br)c2=O)c1,0,0,0,0,0,0,0,0,0,0,0,0,0,0,0,0,0,0,0,4
